{"source": "PubChem BioAssay (NCATS)", "key": {"[1]": {"experiment": "AP1 Signaling Pathway (AID 357; active means well fitted curve in either direction with a large enough effect, not every such curve was filed as active; further: on the % scale 0 is the no-effect control and ±100 the full control effect)", "conditions": "ME-180 AP-1-bla reporter, EGF-induced, beta-lactamase ratio, 5 h; at 17.2 µM (top of the series) unless noted", "procedure,_shortened": "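A ratiometric CCF4 readout (405 nm excitation; 460 and 530 nm emission) quantified AP-1-driven beta-lactamase in ME-180 cells after 5 h with compound and EC50 EGF; AC50 values were derived for activators and inhibitors.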"}, "[2]": {"biological_target": "Glucocorticoid receptor (Homo sapiens) (UniProt P04150)", "sequence (P04150 whole entry, looked up, the tested form may be a part)": "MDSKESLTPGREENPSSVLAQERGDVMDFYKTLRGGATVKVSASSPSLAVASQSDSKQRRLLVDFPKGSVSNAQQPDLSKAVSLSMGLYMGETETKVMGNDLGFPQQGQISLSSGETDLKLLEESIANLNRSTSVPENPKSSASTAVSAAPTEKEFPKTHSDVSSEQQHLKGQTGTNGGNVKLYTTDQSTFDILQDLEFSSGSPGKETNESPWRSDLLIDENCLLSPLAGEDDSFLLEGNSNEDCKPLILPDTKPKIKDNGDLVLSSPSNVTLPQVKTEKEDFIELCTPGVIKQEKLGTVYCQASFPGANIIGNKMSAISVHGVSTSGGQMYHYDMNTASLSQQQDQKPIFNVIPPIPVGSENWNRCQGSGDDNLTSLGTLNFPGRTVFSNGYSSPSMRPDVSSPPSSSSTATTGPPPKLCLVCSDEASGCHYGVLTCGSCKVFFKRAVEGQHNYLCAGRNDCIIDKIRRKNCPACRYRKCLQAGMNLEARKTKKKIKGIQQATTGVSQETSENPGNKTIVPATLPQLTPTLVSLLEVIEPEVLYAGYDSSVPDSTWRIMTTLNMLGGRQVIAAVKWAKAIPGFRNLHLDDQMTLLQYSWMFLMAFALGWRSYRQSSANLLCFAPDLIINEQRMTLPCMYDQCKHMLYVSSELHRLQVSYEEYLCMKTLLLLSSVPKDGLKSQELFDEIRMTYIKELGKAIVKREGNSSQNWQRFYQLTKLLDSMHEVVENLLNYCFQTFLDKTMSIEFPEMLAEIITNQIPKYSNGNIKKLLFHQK", "experiment": "GR-GFP Redistribution (AID 450;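 active means compounds whose dose series gives a full or clear partial fitted curve of increased nuclear translocation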; further: potency means the concentration at half of the fitted maximal effect)"}, "[3]": {"biological_target": "Glucocorticoid receptor (Homo sapiens) (UniProt P04150)", "experiment": "GR-EFC Redistribution (AID 451; calls by dose curve; further: potency means the concentration at half of the fitted maximal effect)", "conditions": "CHO-K1 GR-EFC translocation, beta-gal luminescence, 2 h", "procedure,_shortened": "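CHO-K1 cells expressing nuclear EA and GR-ED fragments of b-gal; compounds titrated up to 46 uM final, 2 h at 37 C. GR nuclear translocation read as complemented b-gal luminescence after 1 h RT detection.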"}, "[4]": {"biological_target": "3',5'-cyclic-AMP phosphodiesterase 4B (Homo sapiens) (UniProt Q07343)", "sequence (Q07343 whole entry, looked up)": "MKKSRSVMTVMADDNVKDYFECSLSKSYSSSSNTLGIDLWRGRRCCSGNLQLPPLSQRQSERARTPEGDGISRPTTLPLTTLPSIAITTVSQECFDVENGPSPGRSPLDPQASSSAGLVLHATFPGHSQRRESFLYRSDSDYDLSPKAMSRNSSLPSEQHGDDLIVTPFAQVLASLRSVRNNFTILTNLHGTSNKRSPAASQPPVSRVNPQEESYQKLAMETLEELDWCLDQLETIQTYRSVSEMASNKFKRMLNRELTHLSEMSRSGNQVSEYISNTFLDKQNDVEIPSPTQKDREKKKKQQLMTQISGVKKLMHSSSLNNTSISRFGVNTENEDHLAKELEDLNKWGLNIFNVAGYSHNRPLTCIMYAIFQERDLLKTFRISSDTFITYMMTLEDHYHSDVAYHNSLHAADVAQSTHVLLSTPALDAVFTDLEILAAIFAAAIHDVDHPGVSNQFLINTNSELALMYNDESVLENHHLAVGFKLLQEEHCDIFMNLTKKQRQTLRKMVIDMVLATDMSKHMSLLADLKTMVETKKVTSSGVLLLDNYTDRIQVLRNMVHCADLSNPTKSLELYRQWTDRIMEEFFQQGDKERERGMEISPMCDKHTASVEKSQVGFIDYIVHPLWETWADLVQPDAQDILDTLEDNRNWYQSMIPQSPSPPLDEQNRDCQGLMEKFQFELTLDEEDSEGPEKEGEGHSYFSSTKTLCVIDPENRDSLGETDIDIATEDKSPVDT", "experiment": "qHTS Assay for Inhibitors of PDE-IV (AID 607; active means well fitted activation curve with a large enough effect in the main read-out, with a control signal flat, not every such curve was filed as active; further: % of control where 0% means no effect)", "procedure,_shortened": "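HEK293 ACTOne cells with CNG channel (1000/well), endogenous PDE4; membrane potential dye, compounds up to 22.9 uM final. Fluorescence Ex 535/Em 590; RO 20-1724 (100 uM final) as reference.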"}, "[5]": {"biological_target": "Tumor susceptibility gene 101 protein (Homo sapiens) (UniProt Q99816)", "sequence (Q99816 whole entry, looked up, the tested form may be a part)": "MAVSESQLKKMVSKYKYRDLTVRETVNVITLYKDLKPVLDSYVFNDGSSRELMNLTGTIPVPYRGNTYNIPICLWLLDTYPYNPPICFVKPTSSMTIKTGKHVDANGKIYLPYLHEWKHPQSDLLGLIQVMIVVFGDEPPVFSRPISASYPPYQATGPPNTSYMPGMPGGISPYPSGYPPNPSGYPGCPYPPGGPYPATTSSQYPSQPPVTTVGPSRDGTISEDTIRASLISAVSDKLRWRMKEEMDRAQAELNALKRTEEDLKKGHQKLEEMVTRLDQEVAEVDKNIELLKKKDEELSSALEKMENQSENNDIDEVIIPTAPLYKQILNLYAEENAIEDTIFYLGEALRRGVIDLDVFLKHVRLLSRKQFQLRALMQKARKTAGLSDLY", "experiment": "qHTS Assay for Iinhibitors of HIV-1 Budding by Blocking the Interaction of PTAP/TSG101: Hit Validation (AID 651600); further: potency means the concentration at half of the fitted maximal effect; nearly all actives have a fitted effect of over 70% in size", "procedure,_shortened": "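Fluorescence polarization binding assay: Tsg101 binding domain (10 uM final) pre-dispensed with compounds, then FITC-labeled PTAP-motif peptide (50 nM final) added; 20 min at r.t. in HEPES pH 7.5 buffer with NaCl, Tween 20, EDTA, TCEP.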"}, "[6]": {"biological_target": "Cytochrome P450 1A2 (Homo sapiens) (UniProt P05177)", "sequence (P05177 whole entry, looked up)": "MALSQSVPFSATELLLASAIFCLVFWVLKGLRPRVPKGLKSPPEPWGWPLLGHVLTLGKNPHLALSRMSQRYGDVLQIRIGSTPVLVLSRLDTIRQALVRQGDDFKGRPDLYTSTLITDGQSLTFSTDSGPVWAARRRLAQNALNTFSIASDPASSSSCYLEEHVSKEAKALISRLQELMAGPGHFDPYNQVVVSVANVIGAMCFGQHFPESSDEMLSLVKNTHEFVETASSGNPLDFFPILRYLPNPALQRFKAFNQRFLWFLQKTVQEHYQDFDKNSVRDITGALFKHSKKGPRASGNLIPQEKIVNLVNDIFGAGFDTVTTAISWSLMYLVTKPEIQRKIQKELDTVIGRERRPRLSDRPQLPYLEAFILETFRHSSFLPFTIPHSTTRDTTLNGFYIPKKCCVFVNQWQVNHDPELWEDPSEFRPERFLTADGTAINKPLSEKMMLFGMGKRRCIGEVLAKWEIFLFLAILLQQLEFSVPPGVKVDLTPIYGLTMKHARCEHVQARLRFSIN", "experiment": "p450-cyp1a2 (AID 410; calls by dose curve; further: potency means the concentration at half of the fitted maximal effect)", "procedure,_shortened": "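Luminescent readout of luciferin formed from Luciferin-ME by human CYP1A2; data normalized against complete inhibition by 57 uM furafylline. Enzyme 20nM, substrate 100uM at Km, 100mM KPO4 buffer, 60 min reaction at room temperature.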"}, "[7]": {"experiment": "NFAT Signaling Pathway (AID 444; active means well fitted curve in either direction with a large enough effect, not every such curve was filed as active;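 further: carbachol stimulus at about its EC50 of 1 µM final; on the % scale 0 is the no-effect control and ±100 the full control effect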)", "conditions": "Jurkat NFAT-bla M1, carbachol, beta-lactamase ratio, 5 h; at 17.2 µM (top of the series) unless noted", "procedure,_shortened": "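Jurkat cells with NFAT-driven β-lactamase reporter and co-expressed M1 receptor, stimulated with carbachol (final 1 uM, ~EC50), compound titration, 5 h at 37 °C. CCF4 loaded 1 h at RT; 460/530 nm ratio gave %activity and AC50.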"}, "[8]": {"experiment": "Stat Signaling Pathway (AID 446; active means well fitted curve in either direction with a large enough effect, not every such curve was filed as active;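 further: ME-180 cervical cancer cells given 40 pM IL-6 alongside compound; on the % scale 0 is the no-effect control and ±100 the full control effect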)", "conditions": "ME-180 SIE beta-lactamase reporter, IL-6 stimulated, 5 h; at 17.2 µM (top of the series) unless noted", "procedure,_shortened": "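ME-180 cells carrying a SIE-driven beta-lactamase reporter are stimulated with 40 pM IL-6 for 5 h at 37C in the presence of compound. The 460/530 nm FRET substrate ratio is read after 2.5 h at RT. Data are normalised to 300 pM IL-6 and to 125 nM JAK inhibitor controls.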"}, "[9]": {"biological_target": "Guanine nucleotide-binding protein G(i) subunit alpha-1 (Homo sapiens) (UniProt P63096)", "sequence (P63096 whole entry, looked up)": "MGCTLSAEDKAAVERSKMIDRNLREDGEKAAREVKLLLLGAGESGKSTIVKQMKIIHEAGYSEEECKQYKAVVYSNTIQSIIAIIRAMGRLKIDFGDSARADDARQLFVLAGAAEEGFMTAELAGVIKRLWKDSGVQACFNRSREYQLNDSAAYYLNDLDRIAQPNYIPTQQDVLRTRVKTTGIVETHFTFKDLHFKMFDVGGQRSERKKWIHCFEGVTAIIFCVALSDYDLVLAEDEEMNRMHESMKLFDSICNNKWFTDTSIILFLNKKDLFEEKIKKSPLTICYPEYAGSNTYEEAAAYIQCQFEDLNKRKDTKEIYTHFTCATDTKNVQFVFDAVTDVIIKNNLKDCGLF", "experiment": "qHTS Assay for Inhibitors of RGS12 GoLoco Motif Activity (Green Fluorophore) (AID 879);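 further: 0% = labeled peptide with Gαi1 and full inhibition = labeled peptide alone without protein; negative values mean loss of peptide binding seen as reduced polarization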", "procedure,_shortened": "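Fluorescence polarization assay: 50 nM Gαi1 with 10 nM FITC-labeled RGS12 GoLoco peptide in 10 mM Tris pH 7.5, 150 mM NaCl, 0.1 mM GDP, 0.05% NP40, 10 min at room temperature with compound.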"}, "[10]": {"biological_target": "Cytochrome P450 3A4 (Homo sapiens) (UniProt P08684)", "sequence (P08684 whole entry, looked up)": "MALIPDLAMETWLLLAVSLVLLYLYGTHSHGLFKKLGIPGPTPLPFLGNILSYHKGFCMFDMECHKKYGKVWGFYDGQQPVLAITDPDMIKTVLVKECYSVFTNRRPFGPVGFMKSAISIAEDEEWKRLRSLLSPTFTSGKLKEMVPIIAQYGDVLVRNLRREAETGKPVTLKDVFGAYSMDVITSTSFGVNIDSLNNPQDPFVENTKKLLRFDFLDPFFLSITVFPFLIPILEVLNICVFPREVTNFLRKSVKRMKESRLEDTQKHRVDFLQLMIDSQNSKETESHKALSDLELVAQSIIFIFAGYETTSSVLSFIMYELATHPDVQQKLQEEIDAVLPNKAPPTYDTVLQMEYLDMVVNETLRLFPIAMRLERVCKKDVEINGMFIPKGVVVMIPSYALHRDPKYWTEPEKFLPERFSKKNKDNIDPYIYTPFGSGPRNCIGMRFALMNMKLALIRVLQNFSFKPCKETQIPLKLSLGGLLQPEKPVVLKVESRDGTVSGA", "experiment": "qHTS Assay for Activators of Cytochrome P450 3A4 (AID 885); further: nearly all actives have a fitted effect of over 65% in size", "procedure,_shortened": "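Human CYP3A4 (20 nM) with Luciferin-PPXE at 25 uM (its KM) in 200 mM KPO4; 10 min compound preincubation, then NADPH regeneration and 60 min reaction at RT. Luciferin read by luminescence; normalized to 57 uM ketoconazole full inhibition.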"}, "[11]": {"experiment": "qHTS Assay for Identification of Small Molecule Agonists for Thrombopoietin (TPO) Signaling Pathway (AID 917); further: on the % scale 0 is the no-effect control and ±100 the full control effect", "procedure,_shortened": "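Murine Ba/F3 cells stably expressing human TPO receptor and a Glycoprotein IIb promoter–luciferase reporter were IL-3-starved overnight, then treated with compounds plus TPO (26 pM final, its EC50) for 24 hrs at 37 C; luminescence was read.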"}, "[12]": {"biological_target": "Muscarinic acetylcholine receptor M1 (Rattus norvegicus) (UniProt P08482)", "sequence (P08482 whole entry, looked up)": "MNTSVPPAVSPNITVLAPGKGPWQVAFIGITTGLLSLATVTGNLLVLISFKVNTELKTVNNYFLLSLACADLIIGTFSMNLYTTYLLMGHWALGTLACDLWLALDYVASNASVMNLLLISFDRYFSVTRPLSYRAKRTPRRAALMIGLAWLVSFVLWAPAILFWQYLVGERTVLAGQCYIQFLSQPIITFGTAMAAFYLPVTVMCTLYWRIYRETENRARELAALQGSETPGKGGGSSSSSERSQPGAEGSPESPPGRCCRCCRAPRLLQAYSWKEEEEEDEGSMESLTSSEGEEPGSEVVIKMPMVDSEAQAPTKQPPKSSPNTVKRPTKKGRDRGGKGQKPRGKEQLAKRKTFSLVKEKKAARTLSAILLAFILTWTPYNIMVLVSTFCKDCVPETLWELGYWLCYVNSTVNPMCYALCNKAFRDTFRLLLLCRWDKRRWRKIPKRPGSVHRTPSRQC", "experiment": "qHTS Assay for Antagonists of Acetylcholine Muscarinic M1 Receptor: Measurement of IP-One Response (AID 944); further: nearly all actives have a fitted effect of over 75% in size", "procedure,_shortened": "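M1-CHO (rat), 2000 cells/well, overnight recovery; cpd 10 min; carbachol EC80 (200 nM), 30 min, HEPES buffer + 50 mM LiCl pH 7.4; IP-One HTRF, Ex 337, Em 620/665 nm.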"}, "[13]": {"biological_target": "Pyruvate kinase (Leishmania mexicana) (UniProt Q27686)", "experiment": "qHTS Validation Assay for Inhibitors of Leishmania Mexicana Pyruvate Kinase (AID 945);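 further: 0% = DMSO only neutral control wells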", "procedure,_shortened": "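Compounds are tested as eight-point concentration series. Reactions contain 0.2 nM LmPYK E451W, 0.5 mM PEP, 0.1 mM ADP, 7 mM MgCl2 and 50 mM KCl at pH 7.2, run 1 h at room temperature, then read by PKLight luminescence.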"}, "[14]": {"biological_target": "Pyruvate kinase PKM (Homo sapiens) (UniProt P14618)", "sequence (P14618 whole entry, looked up)": "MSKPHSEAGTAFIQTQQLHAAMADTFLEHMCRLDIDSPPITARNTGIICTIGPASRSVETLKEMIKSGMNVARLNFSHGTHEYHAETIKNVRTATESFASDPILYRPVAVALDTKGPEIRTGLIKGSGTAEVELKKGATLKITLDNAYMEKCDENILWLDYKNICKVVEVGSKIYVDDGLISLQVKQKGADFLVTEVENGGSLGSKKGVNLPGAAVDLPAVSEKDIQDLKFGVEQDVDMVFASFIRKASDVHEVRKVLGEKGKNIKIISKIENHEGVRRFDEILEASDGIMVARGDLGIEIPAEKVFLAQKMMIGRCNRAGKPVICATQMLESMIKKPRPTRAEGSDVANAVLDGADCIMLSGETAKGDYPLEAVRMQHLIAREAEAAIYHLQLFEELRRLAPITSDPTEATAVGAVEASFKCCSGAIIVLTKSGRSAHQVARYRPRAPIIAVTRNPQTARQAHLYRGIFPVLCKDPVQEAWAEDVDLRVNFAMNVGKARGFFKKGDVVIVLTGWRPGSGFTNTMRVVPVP", "experiment": "qHTS Assay for Inhibitors of Human Muscle Pyruvate Kinase (AID 958)", "procedure,_shortened": "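Purified human PKM2 (0.1 nM) with 0.5 mM PEP (Km) and 0.1 mM ADP in 50 mM imidazole pH 7.2, KCl, MgCl2, 1 h at room temperature; ATP formed read by coupled luciferase luminescence. Normalized to no-enzyme/110 uM thiadiazolimine inhibition; 0.3 nM enzyme column for activation.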"}, "[15]": {"biological_target": "Alpha-galactosidase A (Homo sapiens) (UniProt P06280)", "experiment": "Counterscreen for Glucocerebrosidase Inhibitors: qHTS Assay for Human alpha-Galactosidase at pH 4.5 (AID 992); further: 0% is about no effect", "procedure,_shortened": "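Human enzyme (2 nM) with 80 uM 4-methylumbelliferyl alpha-D-galactopyranoside in 50 mM citric acid, 0.005% Tween-20, pH 4.5, 20 min at room temperature. Compounds 0.7 nM–77 uM; fluorescence Ex 365/Em 440 after pH 10 stop; AC50 from Hill fits.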"}, "[16]": {"biological_target": "Mitogen-activated protein kinase 10 (Mus musculus) (UniProt Q61831)", "experiment": "JNK3 AlphaScreen Assay (AID 530; active means well fitted curve in either direction with a large enough effect, not every such curve was filed as active)", "procedure,_shortened": "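Pre-activated (IL-1β/TNFα) JNK3 in HepG2 lysates phosphorylates biotin-GST-cJun(1-79), 10 uM ATP; anti-phospho-cJun(Ser73) AlphaScreen read at room temperature, pH 7.6 Tris buffer. Compounds pre-incubated 15 min as titrations.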"}, "[17]": {"biological_target": "Cytochrome P450 2C9 (Homo sapiens) (UniProt P11712)", "sequence (P11712 whole entry, looked up)": "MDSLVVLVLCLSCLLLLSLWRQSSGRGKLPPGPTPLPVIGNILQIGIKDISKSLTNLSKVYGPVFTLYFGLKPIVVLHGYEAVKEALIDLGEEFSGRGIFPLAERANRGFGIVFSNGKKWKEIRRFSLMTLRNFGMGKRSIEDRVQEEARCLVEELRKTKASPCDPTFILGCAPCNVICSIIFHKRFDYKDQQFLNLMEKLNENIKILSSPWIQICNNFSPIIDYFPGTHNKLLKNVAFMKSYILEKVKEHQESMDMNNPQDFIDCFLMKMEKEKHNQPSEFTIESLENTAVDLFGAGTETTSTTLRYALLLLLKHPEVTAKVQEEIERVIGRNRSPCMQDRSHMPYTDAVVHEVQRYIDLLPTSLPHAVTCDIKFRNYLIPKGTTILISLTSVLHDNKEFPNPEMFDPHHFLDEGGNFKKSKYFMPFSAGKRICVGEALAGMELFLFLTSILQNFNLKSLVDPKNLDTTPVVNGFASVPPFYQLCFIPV", "experiment": "qHTS Assay for Inhibitors and Substrates of Cytochrome P450 2C9 (AID 883); further: on the % scale 0 is the no-effect control and ±100 the full control effect; nearly all actives have a fitted effect of over 60% in size", "procedure,_shortened": "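Human CYP2C9 (10nM) with Luciferin-H at 100uM (its KM) in 25mM KPO4; compound preincubated 10 min at 37C, then NADPH regeneration for 60 min at 37C. Luciferin read by luminescence after detection reagent; normalized to 57uM sulphaphenazole as full inhibition.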"}, "[18]": {"biological_target": "Cytochrome P450 3A4 (Homo sapiens) (UniProt P08684)", "experiment": "qHTS Assay for Inhibitors and Substrates of Cytochrome P450 3A4 (AID 884); further: on the % scale 0 is the no-effect control and ±100 the full control effect; nearly all actives have a fitted effect of over 50% in size", "procedure,_shortened": "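20 nM human CYP3A4 with 25 uM Luciferin-PPXE (at KM) in 200 mM KPO4, preincubated 10 min with compound; NADPH regeneration started a 60 min RT reaction. Luciferin detected by luminescence, normalized to 57 uM ketoconazole as full inhibition.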"}, "[19]": {"biological_target": "DNA dC->dU-editing enzyme APOBEC-3G (Homo sapiens) (UniProt Q9HC16)", "experiment": "qHTS for inhibitors of Vif-A3G interactions: Validation (AID 588379); further: 0% is about no effect", "procedure,_shortened": "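HeLa cells stably expressing Vif and A3G-eYFP, 700 cells/well, incubated overnight at 37 deg C, then exposed to compound overnight at 37 deg C. Inhibition of Vif-mediated degradation read as increased yellow fluorescence (Ex 488/Em 500-530) by laser-scanning cytometry.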"}}, "note": "Unmarked numbers belong to inactive results. Results filed as inconclusive are left out. Calls of active or inactive are those of the source. Unless noted, the call rests on the fitted dose curve; in most records, active means well fitted curve in the direction sought with a large enough effect; inconclusive means small, poorly fitted or top-dose-only effect, or another doubt; inactive means no such curve, though single readings can be large; an effect the other way counts as inactive or inconclusive."}
{"smiles": "CCSc1nnc(NC(=O)C(CC)(C(F)(F)F)C(F)(F)F)s1", "values": [{"measurement": "activity change, negative = inhibition", "setting": "[1]", "result": -19, "unit": "%"}, {"measurement": "Potency", "setting": "[2]", "result": "> 20.6", "unit": "µM"}]}
{"smiles": "Cc1ccccc1-c1nn2c(-c3ccccc3)nnc2s1", "values": [{"measurement": "activity change, negative = inhibition", "setting": "[1]", "result": -18, "unit": "%"}, {"measurement": "Potency", "setting": "[2]", "result": "> 20.6", "unit": "µM"}]}
{"smiles": "CCOc1ccc2c(ccc(/C=C\\c3cc(C)c4cccnc4c3O)[n+]2C)c1", "values": [{"measurement": "activity change, negative = inhibition", "setting": "[1]", "result": "-9.14% [at 7.69 µM]"}, {"measurement": "Potency", "setting": "[2]", "result": "> 46", "unit": "µM"}, {"measurement": "Potency", "setting": "[3]", "result": "> 9.22", "unit": "µM"}, {"measurement": "Potency", "setting": "[4]", "result": "inactive"}]}
{"smiles": "N#CC1=C(N)C(C#N)(C#N)[C@H](c2ccncc2)[C@H]2CN(C(=O)OCc3ccccc3)CC=C12", "values": [{"measurement": "activity change, negative = inhibition", "setting": "[1]", "result": -27.2, "unit": "%"}, {"measurement": "Potency", "setting": "[2]", "result": "> 20.6", "unit": "µM"}]}
{"smiles": "CCCc1cc(-c2nc(N)ncc2-c2ccc3c(c2)OCCCO3)c(O)cc1OC", "values": [{"measurement": "activity change, negative = inhibition", "setting": "[1]", "result": -29.1, "unit": "%"}, {"measurement": "Potency", "setting": "[2]", "result": "> 20.6", "unit": "µM"}]}
{"smiles": "CCN1CC=C2C(C#N)=C(N)C(C#N)(C#N)[C@H](c3cccc(OC)c3OC)[C@H]2C1", "values": [{"measurement": "activity change, negative = inhibition", "setting": "[1]", "result": 9.63, "unit": "%"}, {"measurement": "Potency", "setting": "[2]", "result": "> 20.6", "unit": "µM"}, {"measurement": "Potency", "setting": "[5]", "result": "29.1 µM (active)"}]}
{"smiles": "CNC(=O)[C@@H]1O[C@@H](n2cnc3c(NCc4cccc(I)c4)ncnc32)[C@H](O)[C@@H]1O", "values": [{"measurement": "Potency", "setting": "[6]", "result": "inactive"}, {"measurement": "activity change, negative = inhibition", "setting": "[7]", "result": "9.56% [at 38 µM]"}, {"measurement": "activity, negative = inhibition", "setting": "[8]", "result": "-11.2% [at 38 µM]"}, {"measurement": "Potency", "setting": "[2]", "result": "> 46", "unit": "µM"}, {"measurement": "Potency", "setting": "[3]", "result": "> 46", "unit": "µM"}, {"measurement": "Potency", "setting": "[4]", "result": "inactive"}, {"measurement": "outcome", "setting": "[9]", "result": "inactive"}, {"measurement": "Potency", "setting": "[10]", "result": "inactive"}, {"measurement": "Potency", "setting": "[11]", "result": "inactive"}, {"measurement": "Potency", "setting": "[12]", "result": "inactive"}, {"measurement": "Potency", "setting": "[13]", "result": "inactive"}, {"measurement": "Potency", "setting": "[14]", "result": "inactive"}, {"measurement": "outcome", "setting": "[15]", "result": "inactive"}]}
{"smiles": "COc1cc2oc(-c3ccccc3)cc(=O)c2cc1O", "values": [{"measurement": "Potency", "setting": "[6]", "result": "1 µM (active)"}, {"measurement": "Potency", "setting": "[2]", "result": "> 46", "unit": "µM"}, {"measurement": "Potency", "setting": "[3]", "result": "> 46", "unit": "µM"}, {"measurement": "Potency", "setting": "[16]", "result": "inactive"}, {"measurement": "Potency", "setting": "[4]", "result": "inactive"}, {"measurement": "Potency", "setting": "[17]", "result": "inactive"}, {"measurement": "Potency", "setting": "[18]", "result": "inactive"}, {"measurement": "outcome", "setting": "[19]", "result": "inactive"}]}
